{"source": "PubChem BioAssay (EPA / NIEHS)", "note": "Several values for one entry are separate records, joined by “and”; a condition that tells them apart may be missing. Identical values can stand only once. Results filed as inconclusive are left out. Some compounds were tested as several samples or in several runs, with calls that do not always agree. Activity calls are given as the source filed them. Rule for the calls: active = hit-call score of the fitted dose curve at least 0.9, where 1 is the maximum; inconclusive = response in the unintended direction; inactive = score below 0.9.", "data": [{"molecular_target": "Estrogen receptor (Homo sapiens) (UniProt P03372)", "sequence (P03372 whole entry, looked up, the tested form may be a part)": "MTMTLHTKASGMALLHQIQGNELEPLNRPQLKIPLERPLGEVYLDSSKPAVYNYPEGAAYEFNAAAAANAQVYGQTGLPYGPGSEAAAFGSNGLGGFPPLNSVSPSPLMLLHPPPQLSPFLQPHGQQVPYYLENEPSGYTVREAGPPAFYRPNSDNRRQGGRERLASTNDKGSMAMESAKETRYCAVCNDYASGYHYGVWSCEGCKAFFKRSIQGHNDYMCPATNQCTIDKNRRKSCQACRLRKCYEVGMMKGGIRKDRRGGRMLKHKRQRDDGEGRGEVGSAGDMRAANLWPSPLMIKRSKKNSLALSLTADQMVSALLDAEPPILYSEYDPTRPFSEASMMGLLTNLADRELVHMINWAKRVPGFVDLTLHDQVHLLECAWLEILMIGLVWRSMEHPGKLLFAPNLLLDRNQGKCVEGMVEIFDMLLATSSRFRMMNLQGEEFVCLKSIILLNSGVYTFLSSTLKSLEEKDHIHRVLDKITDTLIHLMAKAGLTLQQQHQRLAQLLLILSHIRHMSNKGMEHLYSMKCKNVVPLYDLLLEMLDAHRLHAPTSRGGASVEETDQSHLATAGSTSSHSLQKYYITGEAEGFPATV", "assay": "OT_ER_ERaERa_0480: Odyssey Thera (OT) 8-hour HEK293T Protein-Complementation Assay for Estrogen Receptor-alpha/-alpha Homodimer (AID 2283351);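 note: rise in fluorescence from reassembled reporter fragments on ERα LBD homodimer in nucleus or whole cell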", "method": "OT_ER_ERaERa_0480 is a cell-based assay that uses HEK293T, a human kidney cell line, with measurements taken at 8 hours after chemical dosing in a 384-well plate.OT_ER_ERaERa_0480 is one of one assay component(s) measured or calculated from the OT_ER_ERaERa_0480 assay. It is designed to make measurements of protein fragment complementation, a form of binding reporter, as detected with fluorescence intensity signals by Protein-fragment Complementation technology.Data from the assay component OT_ER_ERaERa_0480 was analyzed into 1 assay endpoint. This assay endpoint, OT_ER_ERaERa_0480, was analyzed in the positive analysis fitting direction relative to DMSO as the negative control and baseline of activity. Using a type of binding reporter, measures of receptor for gain-of-signal activity can be used to understand the binding at the pathway-level as they relate to the gene ESR1. Furthermore, this assay endpoint can be referred to as a primary readout, because the performed assay has only produced 1 assay endpoint. To generalize the intended target to other relatable targets, this assay endpoint is annotated to the nuclear receptor intended target family, where the subfamily is steroidal.\nProtein-fragment complementation assay, or PCA, is a method for the identification and quantification of protein-protein interactions. In the PCA, the proteins of interest (\"bait\" and \"prey\") are each covalently linked to fragments of a third protein (e.g. DHFR, which acts as a \"reporter\"). Interaction between the bait and the prey proteins brings the fragments of the reporter protein in close proximity to allow them to form a functional reporter protein whose activity can be measured. The OT ER alpha / ER alpha assay is a homodimer PCA of the ligand binding domain (amino acids 310-547) of human ER alpha stably expressed in HEK293T cells. […] Fluorescent signal in the basal state of the assay is very low and is primarily punctuate and cytoplasmic. Modulation of this assay is quantified as an increase in mean fluorescence intensity in the nucleus (for agonists) or in the nucleus and cytoplasm (antagonists) relative to vehicle controls, and can be quantified on a high content imaging device or a laser scanning cytometer. The latter instrument is favored for this assay because of the rapid mode of data acquisition, the ability to acquire data from the entire cell population in a well (as opposed to a fraction of the well on the high content devices) and the larger dynamic range typically achieved with this instrument. To assess sensitivity of the ER alpha/ER alpha LBD assay to ligand, cells were treated with the ER agonist 17 beta-estradiol (E2) in 10-point concentration- response format for 8 hours and monitored response on a laser scanning plate cytometer (Acumen eX3; TTP Lab Tech).", "values": [{"smiles": "CO/C=C(/C(=O)OC)c1ccccc1COc1cccc(C(F)(F)F)n1", "outcome": "inactive"}, {"smiles": "Cc1cccc(C)c1N", "outcome": "inactive"}, {"smiles": "CCCCCCCCCc1ccc(O)cc1", "AC50": "55.2 µM (active) and 30 µM (active) and 24 µM (active)"}, {"smiles": "O=S(=O)(O)C(F)(F)C(F)(F)C(F)(F)C(F)(F)C(F)(F)C(F)(F)F", "outcome": "inactive"}, {"smiles": "Cc1ccccc1O", "outcome": "inactive"}, {"smiles": "c1cc2ccc3cccc4ccc(c1)c2c34", "outcome": "inactive"}, {"smiles": "C[C@]12CCC(=O)C=C1CC[C@@H]1[C@@H]2CC[C@@]2(C)[C@H]1CC[C@]2(C)O", "outcome": "inactive"}, {"smiles": "Oc1c(Cl)c(Cl)c(Cl)c(Cl)c1Cl", "outcome": "inactive"}, {"smiles": "CCOP(=S)(OCC)SCSC(C)(C)C", "outcome": "inactive"}, {"smiles": "CCCCCCOC(=O)c1ccccc1C(=O)OCCCCCC", "outcome": "inactive"}, {"smiles": "CCOC(=O)C(O)(c1ccc(Cl)cc1)c1ccc(Cl)cc1", "outcome": "inactive"}, {"smiles": "ClC1=C(Cl)[C@]2(Cl)[C@@H]3[C@H]4C[C@H]([C@@H]5O[C@H]45)[C@@H]3[C@@]1(Cl)C2(Cl)Cl", "outcome": "inactive"}, {"smiles": "O=C(NC(=O)c1cc(F)c(F)cc1Cl)Nc1cc(F)ccc1N1CCC(C(=O)O)CC1", "outcome": "inactive"}, {"smiles": "CCSC(=O)N(CC)C1CCCCC1", "outcome": "inactive"}, {"smiles": "CCCCCCCCCC[N+](C)(C)CCCCCCCCCC", "outcome": "inactive"}, {"smiles": "CN(C)c1nc(=O)n(C2CCCCC2)c(=O)n1C", "outcome": "inactive"}, {"smiles": "OCC(O)CO", "outcome": "inactive"}, {"smiles": "O=NN(c1ccccc1)c1ccccc1", "outcome": "inactive"}, {"smiles": "CCC(=O)O[C@H]1CC[C@H]2[C@@H]3CCC4=CC(=O)CC[C@]4(C)[C@H]3CC[C@]12C", "outcome": "inactive"}, {"smiles": "COS(=O)(=O)OC", "outcome": "inactive"}, {"smiles": "Cc1cc(-c2ccc(N)c(C)c2)ccc1N", "outcome": "inactive", "AC50": "72.3 µM (active)"}, {"smiles": "c1ccc(-c2ccccc2)cc1", "outcome": "inactive"}, {"smiles": "Clc1ccc(Cl)cc1", "outcome": "inactive"}, {"smiles": "COc1ccc(O)c(C(C)(C)C)c1", "outcome": "inactive"}, {"smiles": "O=C(NC(=O)c1c(F)cccc1F)Nc1cc(Cl)c(OC(F)(F)C(F)F)c(Cl)c1", "outcome": "inactive"}, {"smiles": "N#Cc1ccc(N(CC(N)=O)CC(F)(F)F)cc1C(F)(F)F", "outcome": "inactive"}, {"smiles": "Cc1ccc(O)c(C)c1", "outcome": "inactive"}, {"smiles": "Clc1ccc(C(Cl)(Cl)Cl)cc1", "outcome": "inactive"}, {"smiles": "C1CC2OC2CC1C1CO1", "note": "(stereo not given)", "outcome": "inactive"}, {"smiles": "Cc1cccc([N+](=O)[O-])c1", "outcome": "inactive"}, {"smiles": "CC(C)(O)C(=O)Nc1ccc([N+](=O)[O-])c(C(F)(F)F)c1", "outcome": "inactive"}, {"smiles": "Nc1ccc(-c2ccc(N)cc2)cc1", "outcome": "inactive"}, {"smiles": "ClC1=C(Cl)[C@]2(Cl)[C@@H]3[C@@H]4C[C@@H]([C@H]5O[C@@H]45)[C@@H]3[C@@]1(Cl)C2(Cl)Cl", "outcome": "inactive"}, {"smiles": "Cc1ccccc1[N+](=O)[O-]", "outcome": "inactive"}, {"smiles": "CCC(C)c1cc([N+](=O)[O-])cc([N+](=O)[O-])c1O", "note": "(stereo not given)", "outcome": "inactive"}, {"smiles": "CC#Cc1cc(C)nc(Nc2ccccc2)n1", "outcome": "inactive"}, {"smiles": "Oc1ccc(Cl)cc1Cl", "outcome": "inactive"}, {"smiles": "ClC1=C(Cl)[C@]2(Cl)[C@@H]3[C@@H](Cl)[C@H]4O[C@H]4[C@@H]3C1(Cl)C2(Cl)Cl", "outcome": "inactive"}, {"smiles": "CC(c1ccc(O)cc1)(c1ccc(O)cc1)c1ccc(O)cc1", "AC50": "11.9 µM (active)"}]}]}
